PubChem BioAssay AID1259240 (Keith Lab, Institute of Cancer Science, University of …, 2017)
The source made the active and inactive calls. Cut-off read from the data, not from the text of the source: active = fold change mostly below about -2 (no sharp cut-off); inactive = mostly above about -1.8.

Experiment: modulation of TERT promoter-driven luciferase – cell-based, luciferase reporter, human, primary screen (AID 1259240)
Conditions: A2780 TERT promoter luciferase reporter, 16 h; at 20 µM, fold versus average of vehicle-only wells

Fold change, inactive:
Cc1ccc(Cn2nc(C)c(NC(=O)c3onc(C)c3Cl)c2C)cc1 1.31
O=C(NCc1ccccn1)c1cccn2c(=O)c3c4c(sc3nc12)CCCC4 -1.8
COC(=O)c1ccc(CSc2nc(-c3ccco3)nc3c2c(=O)n(C)c(=O)n3C)o1 -1.08
COCCn1c(SCC(=O)Nc2nnc(C)s2)nc2c(c1=O)SC(C)C2 (centres undefined) 1.17
Cc1cc(NC(=O)CSCc2nc(-c3cccc(Cl)c3)oc2C)no1 1.06
Cc1c(NC(=O)c2cc(C3CC3)on2)c(=O)n(-c2ccccc2)n1C -1.33
CC1CCN(S(=O)(=O)c2ccc3c(c2)N(CC(=O)NCCN2CCCC2)C(=O)CO3)CC1 -1.01
CCC(=O)Nc1nc2nc(C(C)(C)C)cc(=O)n2[nH]1 -1.74
Fc1ccc(CNc2nnc(Cc3ccncc3)c3ccccc23)cc1 -1.53
COC(=O)c1ccc(-c2nn(C)c(=O)c3ccccc23)cc1 -1.09
CCN1C(=O)N/C(=C/c2cn(CC(=O)Nc3ccc(Cl)cc3)c3ccccc23)C1=O -1.87
CC(=O)N1CSCC1C(=O)N1CCN(c2ccc(N3CCOCC3)nn2)CC1 (centres undefined) -1.03
COc1cc(C(=O)Nc2ccc3oc(-c4ccncc4)nc3c2)cc(OC)c1OC -1.49
CC(C)CCNC(=O)C1CCC(CNS(=O)(=O)c2cccc3nsnc23)CC1 (centres undefined) -1.62
CCC(CC)c1nnc(NC(=O)Cn2cnc3c2c(=O)n(C)c(=O)n3C)s1 -1.36
CCOC(=O)N1CCC(Nc2c(N3CCOCC3)c(=O)c2=O)CC1 -1.09
C=CCOc1ccc(-c2nc3s/c(=C\c4cccc(OC(C)=O)c4)c(=O)n3n2)cc1 1.2
CC(C)OCCCNC(=O)c1ccc(NC2=NC3CS(=O)(=O)CC3S2)cc1 (centres undefined) 1.22
COc1ccc(-n2c(-c3ccco3)nc3c(cnn3-c3ccc(Cl)cc3)c2=O)cc1 -1.39
CN(C)S(=O)(=O)N(CC(=O)Nc1ccccc1F)c1ccccc1 -1.38
Cc1cccc(CCn2c(=O)c3ccccc3n(Cc3cc(=O)n4ccccc4n3)c2=O)c1 -1.38
COCCN1C(=O)C(=O)/C(=C(\O)c2ccc(OC)cc2)C12C(=O)N(C)c1ccccc12 (centres undefined) -1.95
CC1CN(C2=NC(=O)/C(=C/c3ccccc3Br)S2)CC(C)O1 (centres undefined) -1.41
CC(C)Cc1nnc(NC(=O)CSc2ncn[nH]2)s1 -1.25
CCOc1ccc(OCC)c(NC(=O)C2CCCN(S(=O)(=O)c3cnc[nH]3)C2)c1 (centres undefined) 1.05
COc1ccc(OC)c(S(=O)(=O)c2cc3cc(OC)ccc3oc2=O)c1 -1.77
Cc1ccc(NC(=O)CC2Sc3ccc(C(F)(F)F)cc3NC2=O)cc1C (centres undefined) -1.24
COc1ccc(CCNc2ccc3nnc(C)n3n2)c(OC)c1 -1.29
CCc1nnc(NC(=O)CSc2ncnc3ccccc23)s1 1.11
O=C(NC1CCCCC1)C1CCCN(S(=O)(=O)c2cnc[nH]2)C1 (centres undefined) -1.72
CCn1c(Oc2ccccc2)nc2c1c(=O)n(C)c(=O)n2C -1.53

Fold change, active:
COc1nc(NC(C)(C)C)nc(Oc2ccc(=O)[nH]n2)n1 2
CCOC(=O)c1c(C)n(C)c2ccc(OCC(O)Cn3nc(C)cc3C)cc12 (centres undefined) -2.1
CC(C)n1cnc2cc(NCc3ccccc3Cl)ccc21 -2.21
CCOC(=O)c1ccc(N2C(=O)c3n[nH]c(-c4ccco4)c3C2c2ccc(C)cc2)cc1 (centres undefined) -2.14
CCN(CC)CCNc1nc2c(c(=O)[nH]c(=O)n2C)n1CCCc1ccccc1 -2.06
CN(C1=NS(=O)(=O)c2cc([N+](=O)[O-])ccc21)c1ccccc1 -2.35

outcome, inactive:
O=C1CCCC2=C1C(c1ccccc1Cl)n1nc(-c3ccccc3)nc1N2 (centres undefined)

outcome, active:
O=C1C(c2sc3ccccc3c2O)=Nc2c1ccc1ccccc21
